Screening results from PubChem BioAssay.
This is a sample that favours compounds with a hit; in the whole collection about 3.9% have one here.
Wnt act = activates Wnt/beta-catenin signaling in a reporter cell assay; hit rate 1.2% among 300,000; activation, % at 9.35 µM; activator, plate reader; in the data active = activation above about 30%, passing the limit was not always enough; inconclusive = no clear call, values can overlap the other calls;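 also: 0% = neutral control wells and 100% = positive control wells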
MITF TRPM1 HTS = activators of MITF-driven TRPM1 promoter activity in SK-MEL-5 cells. SK-MEL-5 TRPM1-promoter luciferase, 24 h; % of positive control, neutral wells = 0. activation, % at 12.5 µM. hit rate 0.75% among 300,000. AID 588334;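 active = mean activation of at least 80% with every replicate also reaching 80%; inconclusive = mean reaches 80% but some replicate falls short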;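 also: 0% = neutral control wells and 100% = parthenolide positive control wells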
HSF-1 act = increases HSF-1 driven luciferase reporter signal; NIH3T3-HGL HSF-1 luciferase reporter, MG132, 8 h; 100% = twice DMSO control signal; activation, % at 9 µM; hit rate 1.7% among 300,000; AID 504408;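 active = mean replicate activation of at least 50% with a set share of replicates each reaching 50%; inconclusive = only one of those two conditions met; inactive = mean below 50% and too few replicates reaching it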;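 also: 0% = median of the neutral control wells and 100% = twice that signal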
HSF1 inh = HSF1 inhibition. NIH3T3-HGL HSE-luciferase, MG132-induced, luminescence 8 h; stronger effect = lower value. activity change, negative = inhibition, % at 7.5 µM (by protocol). hit rate 0.77% among 300,000. AID 2098;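 active = more than half of replicate wells show activity change below -50%, luminescence cut by over half; inconclusive = some wells, but at most half, below -50%; inactive = no replicate well below -50%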;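 also: luciferase reports HSF-1 transcriptional activity via heat shock element; 0% = median of DMSO wells and -100% = zero luminescence signal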
esBAF inh = blocks esBAF chromatin remodeling in mouse ES cells; Bmi1-luciferase knock-in reporter, 24 h; 100% = twice the neutral-well signal; reporter increase, % at 12.5 µM; hit rate 2% among 350,000; AID 602393; in the data active = activation above about 40%; inconclusive = no clear call, values can overlap the other calls;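 also: 0% = median of the plate's neutral control wells and 100% = double that signal; a rise in the Bmi1 reporter signal indicates esBAF inhibition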
* hit, by the source's call; ? = inconclusive; · = not tested or not shown.

SMILES	Wnt act	MITF TRPM1 HTS	HSF-1 act	HSF1 inh	esBAF inh
C[C@H](CO)N1C[C@H](C)[C@H](CN(C)C(=O)Nc2ccccc2)Oc2ccc(NS(=O)(=O)c3ccc(F)cc3)cc2CC1=O	·	·	·	·	-7
Cc1cccnc1NC(=O)CCCNC(=O)c1ccc(Cl)cc1	2	7	-6	-5	4
O=C(NCCc1ccccc1F)c1ccc2c(c1)OCCO2	-13	-85	-79	-75*	-83
Cc1nc(C(=O)Nc2ccccc2)sc1C(=O)Nc1ccccc1	1	86*	23	20	54*
Cc1cccc(C(=O)NC2C(=O)NNC2c2ccc(Cl)cc2)c1 (centres undefined)	-1	-8	35	37	·
COc1ccc(-c2ccc(-c3nnn(CC(C)=O)n3)cc2)cc1	·	50	42	25	22
COc1ccc(NC(=O)N(C)C[C@@H]2OCCCC[C@@H](C)Oc3ccc(NS(=O)(=O)c4ccc(Cl)cc4)cc3C(=O)N([C@H](C)CO)C[C@@H]2C)cc1	·	·	·	·	4
CCOC(=O)Cc1csc(NC(=O)Nc2cccs2)n1	5	7	-66	-57*	?
CN(C)CCNc1nc2sc3c(c2c(=O)n1-c1ccc(F)cc1)CCCCC3	-3	11	0	2	·
CCC(=O)N[C@H]1CC[C@@H](CCNS(=O)(=O)c2ccc(Cl)cc2)O[C@@H]1CO	·	·	·	·	8
C=CCN1C(=O)C(Cc2ccccc2)S/C1=N/N=C/c1cccs1 (centres undefined)	-5	4	5	8	-4
COc1cccc(N2CCN(c3ncnc4c3[nH]c3ccc(F)cc34)CC2C)c1 (centres undefined)	·	-79	-86	-84*	-13
CCOc1ccc(N(CC(=O)Nc2ccccc2)S(C)(=O)=O)cc1	·	3	4	6	·
O=C(C[C@H]1CC[C@@H]2[C@H](COC[C@H](O)CN2S(=O)(=O)c2cccc(Cl)c2)O1)NCCCN1CCOCC1	·	·	·	·	-5
Cc1cc(S(=O)(=O)Nc2ccc(C(=O)NCCCN3CCOCC3)cc2)ccc1F	-2	-5	-12	-17	-2
O=C(C[C@H]1C[C@@H]2c3cc(NC(=O)Nc4ccccc4F)ccc3O[C@@H]2[C@@H](CO)O1)NCCc1ccccc1	·	·	·	·	23
CCCNC(=O)N[C@H]1CC[C@@H](CCn2cc(C3CCCCC3)nn2)O[C@H]1CO	·	·	·	·	-7
c1ccc(CSCc2nc3ccccc3[nH]2)cc1	·	111*	24	14	·
O=C(C[C@@H]1C=C[C@H](NC(=O)C2CCOCC2)[C@@H](CO)O1)NCC1CC1	·	·	·	·	3
O=C(NC1CCCCC1)C(c1ccncc1)N(Cc1ccc(F)cc1)C(=O)c1ccccn1 (centres undefined)	0	·	7	4	-9
Cc1ccc(-c2nnc(-c3cccc(Br)c3)o2)cc1	52*	53	64*	30	·
COc1ccc(-c2nc3c4ccccc4ccn3c2Cc2ccccc2)cc1OC	6	·	·	·	45*
CCS(=O)(=O)Nc1ccc2c(c1)C(=O)N(C)C[C@@H](OC)[C@H](C)CN(Cc1nccs1)[C@@H](C)CO2	·	·	·	·	1
CCOC(=O)CN(C(=O)CSc1nnc(-c2ccncc2)n1CCCN(C)C)c1ccccc1	36*	·	6	-1	·
COc1ccc2[nH]c3c(NCCCOC(C)C)ncnc3c2c1	31*	5	38	10	·
SMILES	Wnt act	MITF TRPM1 HTS	HSF-1 act	HSF1 inh	esBAF inh
O=C(O)/C=C/C(=O)Nc1ccccc1C(=O)OCC(=O)c1ccc2c(c1)OCCO2	32*	15	·	·	·
O=C(Nc1nc(-c2ccccn2)cs1)c1ccc(S(=O)(=O)N2CCCCC2)cc1	·	·	-49	-40	·
COc1ccc(-n2cnc3sc(-c4ccccc4)cc3c2=O)cc1	·	124*	?	25	34
Cc1nc2n(n1)C(c1ccccc1)C1=C(CC(c3ccco3)CC1=O)N2 (centres undefined)	3	-2	-6	-2	3
Clc1ccc2nc(CSc3nnc4ccccn34)cn2c1	·	16	68*	27	·
O=c1c(Cl)c(NCCCO)cnn1-c1nc2ccccc2[nH]1	1	·	63*	54	-16
Cc1cc(C(=O)OCC(=O)N2CCc3ccccc32)c(C)o1	·	58	?	37	50*
O=[N+]([O-])/C=C/c1c(OCc2ccccc2)ccc2ccccc12	·	-98	45	49	23
COc1ccccc1-c1cnc2c(c1)C(=O)N([C@@H](C)CO)C[C@H](C)[C@H](CN(C)C(=O)c1ccccc1)O2	·	·	·	·	-6
O=C(NC(=S)Nc1ccccc1)c1cccs1	29	101*	0	-8	78*
c1coc(CNc2nc3ccccc3s2)c1	36*	29	80*	30	28
CN(C)C(=O)C[C@@H]1CC[C@@H](NC(=O)NC2CCCCC2)[C@@H](CO)O1	·	·	·	·	-2
COc1cccc(N/C(SCc2ccccc2F)=C(/C#N)C(=O)NCc2cccs2)c1	·	1	63*	28	9
Brc1ccccc1-n1nnc(-c2nccs2)n1	45*	91*	7	21	?
NNC(=O)c1csc(COc2cc(Cl)cc(Cl)c2)n1	1	·	-3	3	·
C[C@H]1CCCCO[C@H](CN(C)Cc2ccccc2)[C@@H](C)CN([C@@H](C)CO)C(=O)c2cc(NC(=O)CCCN(C)C)ccc2O1	·	·	·	·	2
COc1cc2c(cc1[N+](=O)[O-])-c1ccccc1C2	-12	26	·	·	42*
CCC(=O)Nc1cc(NC(=O)CSc2ncc(-c3ccc(F)cc3)n2Cc2ccco2)ccc1C	38*	78	77*	69	·
CCCOC1CCCN(C(=O)c2cc(COc3ccc(F)c(F)c3)on2)C1 (centres undefined)	21	90*	32	18	47*
C[C@@H](NC(=O)C[C@H]1C[C@H]2c3cc(NC(=O)NC4CCCC4)ccc3O[C@H]2[C@H](CO)O1)c1ccccc1	·	·	·	·	-3
CC(C)(C)c1ccc(/C=N/N2C(=O)CSC2=S)cc1	-6	-10	-79	-77*	-22
Sc1oc(-c2ccccc2)cc1C=Nc1ccccc1	·	23	9	8	85*
CC(C)c1cc(C(=O)Nc2cc(Cl)ccc2O)no1	·	62	?	21	55*
O=C(Nc1ccccc1C(F)(F)F)c1cc(-c2ccco2)on1	7	63	20	5	21
Cc1cccc(-c2nsc(SCC(=O)N3CCCC3)n2)c1	29	89*	40	24	·
O=C(COc1ccc([N+](=O)[O-])cc1Cl)N1CCc2ccccc21	42*	119*	·	·	66*
N/C(=N\N=C\c1ccc(Br)o1)c1nonc1N	23	118*	21	24	·
Cc1ccc(S(=O)(=O)c2c(C)cc(C)nc2N2CCOCC2)cc1	0	8	5	-5	4
COc1ccccc1Cc1c(-c2ccc(C)cc2)nc2ccc(Cl)cn12	24	·	·	·	63*
